According to the supplement of paper PMC10849652:
About 8,800 targets were measured; listed, in parts, are those with a hit and a random draw of the rest. About 0.5% of all pairs of compound and target were hits. A number with no mark means an inactive call.

Legend:
Assay in all cases: log2 fold change, soluble protein after heating vs DMSO (PISA); higher = thermal stabilisation; K562 lysate, 10 uM; active = over 0.2 and 3.5 SD of the protein, either way, in both replicates (recomputed)
[1] = compound: Cc1sc2c(c1C)C(c1ccc(Cl)cc1)=N[C@@H](CC(=O)OC(C)(C)C)c1nnc(C)n1-2
Outline: (§1)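 The values are log-two fold changes in thermal stability compared with solvent controls and come from duplicates. They were obtained by TMTpro 16plex LC-MS/MS, with channel sums equalised, on the supernatant after 21,000xg for 90 min. That supernatant came from crude K562 extract at 1 mg/mL protein treated with 10 μM compound for 30 min, heated for 3 min across 48°C-58°C, pooled and brought to 0.5% NP-40 at 4°C.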

[2] = compound: CC1=C2C(=CC=C1)N=C(N(C2=O)C3=CC=CC=C3C)CN4C=NC5=C(N=CN=C54)N
Outline: as §1

[3] = compound: c1ccc([C@@H]2C[C@H]2NC2CCNCC2)cc1
Outline: as §1

[4] = compound: C1=CC=C(C=C1)[C@H](COC2=CC3=C(C=C2)NC(=O)N3)NC(=O)C4=CC=CN(C4=O)CC5=CC(=C(C=C5)F)F
Outline: as §1

[5] = compound: CC1=C(SC2=C1C(=N[C@H](C3=NN=C(N32)C)CC(=O)N)C4=CC=C(C=C4)Cl)C
Outline: as §1

Sequence of UniProt Q96CQ1 (Q96CQ1 whole entry, looked up): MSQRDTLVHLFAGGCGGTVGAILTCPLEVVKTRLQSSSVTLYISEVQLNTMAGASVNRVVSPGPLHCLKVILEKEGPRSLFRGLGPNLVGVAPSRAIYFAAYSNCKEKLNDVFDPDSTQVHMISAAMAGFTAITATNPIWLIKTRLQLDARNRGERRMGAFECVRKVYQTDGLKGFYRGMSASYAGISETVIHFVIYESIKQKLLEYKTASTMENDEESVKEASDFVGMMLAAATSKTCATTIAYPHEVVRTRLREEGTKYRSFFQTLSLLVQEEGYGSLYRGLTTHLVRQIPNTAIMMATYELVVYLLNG
Sequence of UniProt Q13309 (Q13309 whole entry, looked up): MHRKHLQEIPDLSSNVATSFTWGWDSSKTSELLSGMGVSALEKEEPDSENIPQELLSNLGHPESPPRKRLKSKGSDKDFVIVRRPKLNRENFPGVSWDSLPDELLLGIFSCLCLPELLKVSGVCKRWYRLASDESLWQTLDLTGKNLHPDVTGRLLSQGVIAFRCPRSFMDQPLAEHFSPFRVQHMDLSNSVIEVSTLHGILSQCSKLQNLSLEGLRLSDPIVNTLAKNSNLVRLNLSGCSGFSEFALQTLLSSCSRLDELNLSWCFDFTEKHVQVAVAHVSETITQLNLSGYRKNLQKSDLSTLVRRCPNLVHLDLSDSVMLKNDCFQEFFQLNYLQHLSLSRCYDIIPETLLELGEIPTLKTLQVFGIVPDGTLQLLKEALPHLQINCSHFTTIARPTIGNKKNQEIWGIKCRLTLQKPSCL
Sequence of UniProt Q15544 (Q15544 whole entry, looked up): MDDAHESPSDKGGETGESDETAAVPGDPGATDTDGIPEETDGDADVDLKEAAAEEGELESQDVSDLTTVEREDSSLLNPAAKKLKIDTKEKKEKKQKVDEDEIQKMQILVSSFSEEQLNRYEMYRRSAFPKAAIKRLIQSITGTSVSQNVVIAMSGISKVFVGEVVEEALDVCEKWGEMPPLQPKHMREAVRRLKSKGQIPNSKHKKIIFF
Sequence of UniProt O60225 (O60225 whole entry, looked up): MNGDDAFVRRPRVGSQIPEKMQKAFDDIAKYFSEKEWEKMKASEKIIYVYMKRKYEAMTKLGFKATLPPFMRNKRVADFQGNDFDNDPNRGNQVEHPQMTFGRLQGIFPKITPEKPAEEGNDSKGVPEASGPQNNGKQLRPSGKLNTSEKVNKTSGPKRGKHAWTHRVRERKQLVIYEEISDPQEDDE
Sequence of UniProt Q9H668 (Q9H668 whole entry, looked up): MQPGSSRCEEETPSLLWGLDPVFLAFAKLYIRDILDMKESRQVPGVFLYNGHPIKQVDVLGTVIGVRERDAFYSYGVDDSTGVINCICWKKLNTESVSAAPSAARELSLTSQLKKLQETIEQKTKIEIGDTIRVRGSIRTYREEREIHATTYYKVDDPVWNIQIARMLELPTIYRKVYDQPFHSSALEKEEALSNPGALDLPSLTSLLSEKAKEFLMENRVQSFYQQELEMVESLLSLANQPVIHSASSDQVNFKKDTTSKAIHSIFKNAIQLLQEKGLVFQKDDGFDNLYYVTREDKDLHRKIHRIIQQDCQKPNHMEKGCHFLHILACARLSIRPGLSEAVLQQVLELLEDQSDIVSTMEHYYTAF
Sequence of UniProt Q6NXT4 (Q6NXT4 whole entry, looked up): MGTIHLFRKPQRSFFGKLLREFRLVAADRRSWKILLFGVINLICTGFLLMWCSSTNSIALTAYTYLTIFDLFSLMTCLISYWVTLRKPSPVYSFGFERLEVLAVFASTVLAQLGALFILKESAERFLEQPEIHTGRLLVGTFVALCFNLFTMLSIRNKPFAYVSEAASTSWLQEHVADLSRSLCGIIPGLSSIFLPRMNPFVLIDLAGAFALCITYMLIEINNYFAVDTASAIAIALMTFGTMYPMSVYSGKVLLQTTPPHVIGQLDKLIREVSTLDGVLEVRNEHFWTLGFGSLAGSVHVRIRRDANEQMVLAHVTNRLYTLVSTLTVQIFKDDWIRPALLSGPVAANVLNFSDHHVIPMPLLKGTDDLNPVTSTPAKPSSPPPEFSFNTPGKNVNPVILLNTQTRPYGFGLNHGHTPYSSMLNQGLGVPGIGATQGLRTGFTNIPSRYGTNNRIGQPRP
Sequence of UniProt P49675 (P49675 whole entry, looked up): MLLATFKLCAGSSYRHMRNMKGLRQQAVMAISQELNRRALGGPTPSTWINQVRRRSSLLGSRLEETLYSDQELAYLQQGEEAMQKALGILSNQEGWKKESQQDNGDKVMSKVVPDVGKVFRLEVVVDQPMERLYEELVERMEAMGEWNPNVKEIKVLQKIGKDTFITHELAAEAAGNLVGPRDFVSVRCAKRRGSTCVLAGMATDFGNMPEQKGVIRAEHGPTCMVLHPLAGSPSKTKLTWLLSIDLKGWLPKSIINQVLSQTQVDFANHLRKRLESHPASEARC
Sequence of UniProt O95149 (O95149 whole entry, looked up): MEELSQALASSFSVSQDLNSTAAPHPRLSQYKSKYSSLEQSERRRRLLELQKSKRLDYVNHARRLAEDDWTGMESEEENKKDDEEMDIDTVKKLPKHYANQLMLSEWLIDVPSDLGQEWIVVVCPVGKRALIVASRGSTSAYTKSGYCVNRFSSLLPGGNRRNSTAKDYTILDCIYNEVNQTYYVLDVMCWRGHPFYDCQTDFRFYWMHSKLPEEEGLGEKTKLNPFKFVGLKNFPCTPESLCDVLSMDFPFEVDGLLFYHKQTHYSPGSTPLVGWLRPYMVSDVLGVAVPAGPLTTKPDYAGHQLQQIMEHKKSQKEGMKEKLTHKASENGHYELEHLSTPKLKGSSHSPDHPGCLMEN
Sequence of UniProt Q8TCT8 (Q8TCT8 whole entry, looked up): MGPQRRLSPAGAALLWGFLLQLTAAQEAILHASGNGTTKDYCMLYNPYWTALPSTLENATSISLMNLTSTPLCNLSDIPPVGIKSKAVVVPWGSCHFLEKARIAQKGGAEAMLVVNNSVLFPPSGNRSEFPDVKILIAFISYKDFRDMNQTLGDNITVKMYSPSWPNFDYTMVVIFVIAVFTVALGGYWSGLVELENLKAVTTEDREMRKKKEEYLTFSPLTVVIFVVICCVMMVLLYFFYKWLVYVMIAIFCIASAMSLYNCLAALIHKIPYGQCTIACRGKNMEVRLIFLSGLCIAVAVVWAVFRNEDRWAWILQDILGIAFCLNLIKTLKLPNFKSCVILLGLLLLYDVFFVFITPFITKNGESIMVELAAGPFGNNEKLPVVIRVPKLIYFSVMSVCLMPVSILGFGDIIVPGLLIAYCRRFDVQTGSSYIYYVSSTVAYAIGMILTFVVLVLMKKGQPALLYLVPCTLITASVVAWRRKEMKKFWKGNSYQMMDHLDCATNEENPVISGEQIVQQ
Sequence of UniProt O95793 (O95793 whole entry, looked up): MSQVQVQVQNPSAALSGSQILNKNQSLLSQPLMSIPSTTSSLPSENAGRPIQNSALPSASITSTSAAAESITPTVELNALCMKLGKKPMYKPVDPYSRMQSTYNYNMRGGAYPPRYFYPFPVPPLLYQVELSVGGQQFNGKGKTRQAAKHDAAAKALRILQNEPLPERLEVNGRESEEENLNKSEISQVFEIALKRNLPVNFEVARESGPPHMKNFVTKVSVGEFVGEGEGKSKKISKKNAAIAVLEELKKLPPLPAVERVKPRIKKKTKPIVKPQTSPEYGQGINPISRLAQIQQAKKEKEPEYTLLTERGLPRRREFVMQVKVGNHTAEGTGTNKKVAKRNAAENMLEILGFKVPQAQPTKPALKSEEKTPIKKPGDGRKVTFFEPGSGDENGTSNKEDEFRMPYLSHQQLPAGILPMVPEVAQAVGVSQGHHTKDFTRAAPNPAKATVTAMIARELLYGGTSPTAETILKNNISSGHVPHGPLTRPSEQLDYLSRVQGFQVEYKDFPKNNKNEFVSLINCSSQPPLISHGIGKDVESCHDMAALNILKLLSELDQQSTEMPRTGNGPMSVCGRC
Sequence of UniProt P12931 (P12931 whole entry, looked up): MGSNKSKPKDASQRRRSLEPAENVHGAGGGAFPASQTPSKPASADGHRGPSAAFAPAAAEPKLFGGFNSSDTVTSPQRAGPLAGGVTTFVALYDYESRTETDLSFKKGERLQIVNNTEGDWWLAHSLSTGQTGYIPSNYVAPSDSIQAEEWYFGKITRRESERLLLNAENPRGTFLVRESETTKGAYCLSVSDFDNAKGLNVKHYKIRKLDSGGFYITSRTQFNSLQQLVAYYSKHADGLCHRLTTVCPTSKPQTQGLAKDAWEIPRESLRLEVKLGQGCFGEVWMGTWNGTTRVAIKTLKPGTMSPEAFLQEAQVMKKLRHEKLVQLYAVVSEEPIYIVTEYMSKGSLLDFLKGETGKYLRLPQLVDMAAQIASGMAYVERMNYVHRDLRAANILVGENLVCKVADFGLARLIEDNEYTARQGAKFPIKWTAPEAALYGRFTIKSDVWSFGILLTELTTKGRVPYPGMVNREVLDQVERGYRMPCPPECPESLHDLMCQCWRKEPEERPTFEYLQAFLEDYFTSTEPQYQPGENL
Sequence of UniProt B2RUZ4 (B2RUZ4 whole entry, looked up): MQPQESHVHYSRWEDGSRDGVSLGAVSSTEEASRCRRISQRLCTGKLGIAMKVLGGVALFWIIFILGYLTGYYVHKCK
Sequence of UniProt Q13487 (Q13487 whole entry, looked up): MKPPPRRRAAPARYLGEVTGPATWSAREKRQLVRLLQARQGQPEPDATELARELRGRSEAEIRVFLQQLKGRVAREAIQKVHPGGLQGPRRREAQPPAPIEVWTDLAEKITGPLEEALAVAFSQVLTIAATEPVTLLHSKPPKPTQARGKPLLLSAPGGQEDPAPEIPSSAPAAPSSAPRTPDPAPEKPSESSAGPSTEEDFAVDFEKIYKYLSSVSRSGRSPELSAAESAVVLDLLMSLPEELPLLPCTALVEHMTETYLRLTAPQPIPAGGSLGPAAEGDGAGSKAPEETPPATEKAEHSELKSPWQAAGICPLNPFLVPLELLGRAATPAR
Sequence of UniProt O00161 (O00161 whole entry, looked up): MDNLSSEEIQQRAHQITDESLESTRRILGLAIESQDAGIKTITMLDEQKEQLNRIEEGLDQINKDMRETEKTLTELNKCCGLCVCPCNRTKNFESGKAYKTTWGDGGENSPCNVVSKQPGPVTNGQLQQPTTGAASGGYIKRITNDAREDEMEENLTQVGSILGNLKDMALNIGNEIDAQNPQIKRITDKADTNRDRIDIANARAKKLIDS

Q: How did the log2 fold change [1] turn out when STK17B (UniProt O94768) was run?
A: -0.029

Q: How did the log2 fold change [2] turn out when SIN3B (UniProt O75182) was run?
A: -0.129

Q: What about the log2 fold change [3] of the same target?
A: 0.052

Q: How did the log2 fold change [1] turn out when SMPD2 (UniProt O60906) was run?
A: -0.244

Q: What about the log2 fold change [3] of the same target?
A: -0.05

Q: What does the source list for STN1 (UniProt Q9H668)?
A: log2 fold change [4]: -0.125; log2 fold change [5]: 0.073; log2 fold change [2]: -0.115; log2 fold change [3]: -0.049

Q: For SLC40A1 (UniProt Q9NP59), which log2 fold change [2] is on record?
A: 0.013

Q: What about the log2 fold change [1] of the same target?
A: -0.107

Q: And the log2 fold change [3]?
A: -0.205

Q: SNRPD2 (UniProt K7EJB5) was tested. Which log2 fold change [2] did it give?
A: 0.024

Q: What about the log2 fold change [1] of the same target?
A: -0.047

Q: For SLCO4A1 (UniProt Q96BD0), which log2 fold change [4] is on record?
A: 0.203

Q: And the log2 fold change [5]?
A: -0.372

Q: And the log2 fold change [3]?
A: -0.013

Q: Which log2 fold change [2] does the source give for TARDBP (UniProt K7EN94) here?
A: 0.319

Q: Which log2 fold change [3] does the source give for SLC41A1 (UniProt Q8IVJ1) here?
A: -0.016

Q: SSX5 isoform 2 (UniProt O60225) was tested. Which log2 fold change [4] did it give?
A: 0.022

Q: And the log2 fold change [5]?
A: 0.03

Q: What about the log2 fold change [2] of the same target?
A: -0.157

Q: What about the log2 fold change [3] of the same target?
A: -0.253

Q: For STK26 isoform 3 (UniProt Q9P289), which log2 fold change [1] is on record?
A: 0.166

Q: For SLC12A6 isoform 2 (UniProt Q9UHW9), which log2 fold change [1] is on record?
A: -0.179

Q: What does the source list for SNUPN (UniProt O95149)?
A: log2 fold change [4]: -0.013; log2 fold change [5]: -0.018; log2 fold change [2]: 0.047; log2 fold change [3]: -0.02

Q: With SMARCA4 isoform 4 (UniProt P51532) as the target, how does the log2 fold change [1] read?
A: -0.007

Q: And the log2 fold change [3]?
A: 0.131

Q: What does the source list for SHB (UniProt Q15464)?
A: log2 fold change [1]: 0.033; log2 fold change [3]: 0.086

Q: For SLC30A6 isoform 2 (UniProt Q6NXT4), which log2 fold change [4] is on record?
A: 0.033

Q: And the log2 fold change [5]?
A: -0.046

Q: And the log2 fold change [2]?
A: 0.116

Q: What about the log2 fold change [3] of the same target?
A: -0.059

Q: How did the log2 fold change [1] turn out when STK38L (UniProt Q9Y2H1) was run?
A: -0.031

Q: How did the log2 fold change [4] turn out when SLC22A18 (UniProt Q96BI1) was run?
A: 0.07

Q: What about the log2 fold change [5] of the same target?
A: 0.048

Q: What about the log2 fold change [2] of the same target?
A: -0.036

Q: And the log2 fold change [3]?
A: -0.088

Q: SZT2 (UniProt Q5T011) was tested. Which log2 fold change [4] did it give?
A: -0.285

Q: And the log2 fold change [5]?
A: -0.066

Q: And the log2 fold change [1]?
A: -0.148

Q: What about the log2 fold change [3] of the same target?
A: 0.105

Q: For SNAP23 isoform 2 (UniProt O00161), which log2 fold change [2] is on record?
A: 0.045

Q: And the log2 fold change [3]?
A: -0.038

Q: Which log2 fold change [3] does the source give for STK17A (UniProt Q9UEE5) here?
A: 0.148

Q: What does the source list for SLC35A3 isoform 2 (UniProt Q9Y2D2)?
A: log2 fold change [2]: 0.008; log2 fold change [3]: -0.57

Q: Which results are given for SPPL2A (UniProt Q8TCT8)?
A: log2 fold change [4]: -0.148; log2 fold change [5]: 0.118; log2 fold change [2]: 0.087; log2 fold change [3]: 0.098

Q: With TAF11 (UniProt Q15544) as the target, how does the log2 fold change [2] read?
A: 0

Q: And the log2 fold change [1]?
A: -0.16

Q: What about the log2 fold change [3] of the same target?
A: -0.073

Q: With SHC1 (UniProt P29353) as the target, how does the log2 fold change [3] read?
A: 0.201

Q: STAU1 isoform 3 (UniProt O95793) was tested. Which log2 fold change [4] did it give?
A: 0.19

Q: What about the log2 fold change [5] of the same target?
A: 0.043

Q: And the log2 fold change [3]?
A: 0.081

Q: With SRC isoform 2 (UniProt P12931) as the target, how does the log2 fold change [4] read?
A: -0.052

Q: What about the log2 fold change [5] of the same target?
A: -0.412 (active)

Q: And the log2 fold change [1]?
A: -0.105

Q: What about the log2 fold change [3] of the same target?
A: 0.017

Q: Which results are given for SKP2 (UniProt Q13309)?
A: log2 fold change [2]: -0.015; log2 fold change [1]: -0.003; log2 fold change [3]: 0.001

Q: With SMIM1 (UniProt B2RUZ4) as the target, how does the log2 fold change [4] read?
A: 0.053

Q: And the log2 fold change [5]?
A: -0.054

Q: What about the log2 fold change [3] of the same target?
A: -0.028

Q: For SLC25A36 (UniProt Q96CQ1), which log2 fold change [2] is on record?
A: 0.013

Q: What about the log2 fold change [1] of the same target?
A: 0.035

Q: And the log2 fold change [3]?
A: 0

Q: For SIX5 (UniProt Q8N196), which log2 fold change [4] is on record?
A: -0.011

Q: What about the log2 fold change [5] of the same target?
A: 0.034

Q: And the log2 fold change [1]?
A: -0.037

Q: And the log2 fold change [3]?
A: 0.209

Q: SNAPC2 (UniProt Q13487) was tested. Which log2 fold change [4] did it give?
A: 0.107

Q: What about the log2 fold change [5] of the same target?
A: 0.302

Q: And the log2 fold change [1]?
A: 0.101

Q: And the log2 fold change [3]?
A: 0.004

Q: For STAR (UniProt P49675), which log2 fold change [2] is on record?
A: 0.048

Q: What about the log2 fold change [1] of the same target?
A: -0.077

Q: And the log2 fold change [3]?
A: -0.028
